aSyn 5UTR inh – MLPCN primary screen, SNCA 5' untranslated region. inhibition, % (tested at 7.5 µM). hit rate 0.82% among 300,000. AID 1813. alpha-synuclein 5'UTR reporter, inhibitor activity; in the data active means inhibition above about 60%;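 further: H4 neuroglioblastoma cells stably carrying SNCA 5'UTR luciferase fusion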
Ba/F3 V617F tox – reduce viability of Ba/F3 cells dependent on JAK2V617F; Ba/F3 EpoR-JAK2V617F viability, ATP luminescence; hit rate 1.1% among 220,000; inhibition, % at 5.6 µM;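 active means inhibition above the campaign mean plus 3 SD over all tested compounds, cut at about 24% in these data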;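 further: cytokine-independent growth of Ba/F3 cells driven by EpoR plus mutant JAK2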
KLF5 inh – suppresses KLF5 promoter-driven expression | inhibition, % at 5 µM | hit rate 0.23% among 290,000 | AID 1700 | DLD-1 KLF5 promoter-luciferase reporter, luminescence;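 active means inhibition above a per-plate limit of that plate's mean compound inhibition plus 3 SD, cut at about 60% in these data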;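 further: higher means less KLF5 promoter-driven luciferase light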
BaF3 parental – counter-screen for JAK2V617F inhibitors: parental Ba/F3 viability inhibitors; inhibition, % at 5.6 µM; CellTiter-Glo ATP luminescence; AID 1486; hit rate 1.1% among 220,000;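 active means inhibition above a per-campaign cutoff, the mean inhibition of all tested compounds plus 3 SD, cut at about 27% in these data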
IEC-6 cytotox – IEC-6 cytotoxicity, counter-screen for KLF5 inhibitors; inhibition, % at 5 µM; AID 1825; luminescence viability; hit rate 0.78% among 290,000; in the data active means inhibition above about 22%
APP transl inh – APP translation inhibition | SH-SY5Y APP 5'UTR-luciferase reporter, luminescence | inhibition, % at 2 µM | hit rate 0.82% among 190,000 | AID 1285;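 active means inhibition above a set limit, derived from the sample mean plus 3 SD, cut at about 45% in these data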
Numbers stand for hits; . = inactive; / = not tested or not shown. This is a sample that favours compounds with a hit; in the whole collection about 2.2% have one here.

SMILES	aSyn 5UTR inh	Ba/F3 V617F tox	KLF5 inh	BaF3 parental	IEC-6 cytotox	APP transl inh
COc1ccc(CN2C(=NC(=O)C3CCCO3)SC3CS(=O)(=O)CC32)cc1OC (configuration not stated)	.	/	.	/	.	/
Cc1ccc(Nc2nc(-c3cccnc3)nc3ccccc23)cc1	.	49	.	30	.	/
CCn1c(C)nc2cc(C(=O)N/N=C(\C)c3ccc(OC)cc3O)ccc21	84	.	.	.	.	.
CC[n+]1c(/C=C2/C=C(C)CC(C)(C)C2)sc2ccc(OC)cc21	.	64	.	59	.	.
CCO[C@H]1OC(C(=O)NCc2nc3ccccc3[nH]2)=C[C@@H](c2ccc(Br)cc2)[C@@H]1CCCO	.	/	/	/	/	/
COc1c(C)cc(Br)cc1C(=O)NC(=S)NCc1ccco1	.	/	.	/	.	/
Cn1c(O)c(C=NCC2CCNCC2)c(=O)n(C)c1=O	.	.	.	93	.	.
Cn1c(=O)c2c([nH]c(=O)n2C)n(Cc2ccccc2)c1=O	.	/	/	/	/	/
Cc1cccc(C)c1NC(=O)COC(=O)c1cccc2c1C(=O)c1ccccc1C2=O	68	.	.	.	.	.
CN(c1ccccc1)S(=O)(=O)c1ccc(C(=O)N2CCCC(C(F)(F)F)C2)cc1 (configuration not stated)	.	/	.	/	.	/
Cc1cc(OCc2cc(C(=O)N3CCCCCC3)no2)cc(C)c1Cl	.	/	.	/	.	/
O=C(Cc1ccc(Cl)cc1)Nc1ccc(-c2cc3ccccc3oc2=O)c(Cl)c1	96	56	.	65	48	86
COc1ccc2c(C)nc(Nc3nc(C)c(C)c(=O)[nH]3)nc2c1	103	.	.	.	.	.
O=C(NCCCN1CCOCC1)c1cccc(S(=O)(=O)Nc2ccccc2Cl)c1	.	/	.	/	.	/
CNC(=O)C(Sc1ccccc1)c1ccccc1 (configuration not stated)	.	.	.	.	.	49
O=[N+]([O-])c1ccc2[nH]c3nc4ccccc4nc3c2c1	.	36	.	43	.	/
CC(C)CCNC(=O)C1CCN(S(=O)(=O)c2ccc(-n3cnnn3)cc2)CC1	.	/	.	/	.	/
Cc1cc(C)c2nc(/N=C(\N)NC(=O)Nc3ccccc3)nc(C)c2c1	.	68.9	.	65.6	.	.
O=C(Cc1ccccc1)Nc1ncccn1	.	/	/	/	/	/
CC1=CC(C)C(C(=O)O)C(C(=O)O)C1 (configuration not stated)	.	.	.	.	.	.
C/C(=N\NC(=O)CSCc1ccccc1Cl)c1cc(O)ccc1O	61.8	.	.	.	.	54.1
CCN(CC)S(=O)(=O)c1cccc(C(=O)N/N=C(\C)c2ccc(O)cc2O)c1	110.6	.	.	.	.	.
COc1cc(O)c2c(=O)cc(-c3ccccc3)oc2c1	.	.	.	.	.	.
COc1cc2[nH]c(C(=O)NCc3ccccc3)cc2c(OC)c1OC	.	/	.	/	.	/
CCOc1ccc(NC(=O)c2sc3nc(C)nc(N4CCOCC4)c3c2C)cc1	.	/	.	/	.	/
SMILES	aSyn 5UTR inh	Ba/F3 V617F tox	KLF5 inh	BaF3 parental	IEC-6 cytotox	APP transl inh
Cc1ccc(C23CC4CC(CC(C(=O)N5CCN(C)CC5)(C4)C2)C3)cc1	.	.	.	.	.	/
CCOC(=O)C(C)Sc1nc2c(cnn2-c2ccc(F)cc2)c(=O)[nH]1 (configuration not stated)	.	/	.	/	.	/
CCOC(=O)c1ccc2nc(Nc3nc4ccc(F)cc4s3)sc2c1	.	.	.	.	.	.
CSc1ccccc1NC(=O)CO/N=C(\C)c1cc2ccccc2o1	.	.	.	.	36	.
Nc1ccc(-c2nc3c(Cl)cc(N)cc3[nH]2)cc1	85.2	.	.	.	.	63.2
CC(=O)Nc1ccc(S(=O)(=O)N(C)CC(=O)OCC(=O)N(C)C2CCS(=O)(=O)C2)cc1 (configuration not stated)	.	/	/	/	/	/
O=C(Oc1ccc2c(c1)OCO2)c1cc2c(s1)CCC2	.	.	.	.	.	56
Cc1cc(=O)n(-c2ccc(O)cc2)[nH]1	.	51.2	.	60.2	.	.
Cc1[nH][nH]c(=O)c1C(c1c(C)[nH][nH]c1=O)c1cn(Cc2ccccc2Cl)c2ccccc12	.	.	.	.	.	48.7
Cc1cc(CN2C(=O)c3ccccc3C2=O)no1	.	.	.	.	.	.
O=C(O)c1c(-c2ccc(Cl)cc2)cn2ccccc12	.	.	.	53	.	.
O=C(CN1C(=O)c2ccccc2S1(=O)=O)c1ccccc1	/	.	.	.	.	.

Compound activity from PubChem BioAssay.
